Compound activity: PubChem BioAssay, National Center for Advancing Translational Sciences (NCATS)
HPGD inh – qHTS Assay for Inhibitors of HPGD (15-Hydroxyprostaglandin Dehydrogenase); Potency, µM, without a hit: at the top dose activity change, negative = inhibition, hits mostly inhibitors; 15-hydroxyprostaglandin dehydrogenase [NAD(+)] (Homo sapiens), P15428; 150,000 compounds, 4.3% hits; purified HPGD, NADH fluorescence kinetic, PGE2 substrate; AID 894, 2007; active = well fitted inhibition curve with a large enough effect, not every such curve was filed as active; inconclusive = small, poorly fitted or top-dose-only effect, or another doubt; inactive = no such curve, though single readings can be large or run the other way; also: potency is read from the fitted curve at half-maximal effect
Target sequence (P15428 whole entry, looked up): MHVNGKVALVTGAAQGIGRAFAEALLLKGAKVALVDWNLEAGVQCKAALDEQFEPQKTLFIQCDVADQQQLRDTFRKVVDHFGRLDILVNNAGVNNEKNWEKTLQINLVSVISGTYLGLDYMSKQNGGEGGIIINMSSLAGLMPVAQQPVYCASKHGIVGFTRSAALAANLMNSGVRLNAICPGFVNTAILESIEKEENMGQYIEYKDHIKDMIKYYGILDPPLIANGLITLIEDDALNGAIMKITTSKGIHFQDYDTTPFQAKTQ
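NADH formation kinetics: reaction with 30 uM PGE2 and 1 mM NAD+ (final), 20 nM enzyme, Tris-HCl pH 8 with Tween 20, after 15 min compound preincubation at room temperature. Fluorescence change, last versus first of five reads.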
ALOX12 inhib – qHTS Assay for Inhibitors of 12-hLO (12-human lipoxygenase); Polyunsaturated fatty acid lipoxygenase ALOX12 (Homo sapiens), P18054; purified 12-hLO, xylenol orange hydroperoxide absorbance; Potency, µM (highest dose often 57.1 µM), inactives show at the highest dose activity change, negative = inhibition, usual class: inhibitors; 150,000 compounds, 0.12% hits; AID 1452, 2008; also: potency is read from the fitted curve at half-maximal effect; nearly all actives have a fitted effect of over 55% in size
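Hydroperoxide formation by human 12-lipoxygenase from 40 uM arachidonic acid was followed colorimetrically via ferric-xylenol orange complex, using the 573/405 nm absorbance ratio. Enzyme concentration was 150 nM, with 30 min reaction at room temperature.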
GLA inh pH 4.5 – qHTS Assay for Inhibitors of Human alpha-Galactosidase at pH 4.5; Alpha-galactosidase A (Homo sapiens), P06280; AID 1467, 2008; purified enzyme, 4-MU-alpha-Gal fluorescence, pH 4.5; 230,000 tested, under 10 active; activity change, negative = inhibition, % at 105 µM;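 also: 0% = full activity with enzyme and -100% = basal without enzyme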
Target sequence (P06280 whole entry, looked up): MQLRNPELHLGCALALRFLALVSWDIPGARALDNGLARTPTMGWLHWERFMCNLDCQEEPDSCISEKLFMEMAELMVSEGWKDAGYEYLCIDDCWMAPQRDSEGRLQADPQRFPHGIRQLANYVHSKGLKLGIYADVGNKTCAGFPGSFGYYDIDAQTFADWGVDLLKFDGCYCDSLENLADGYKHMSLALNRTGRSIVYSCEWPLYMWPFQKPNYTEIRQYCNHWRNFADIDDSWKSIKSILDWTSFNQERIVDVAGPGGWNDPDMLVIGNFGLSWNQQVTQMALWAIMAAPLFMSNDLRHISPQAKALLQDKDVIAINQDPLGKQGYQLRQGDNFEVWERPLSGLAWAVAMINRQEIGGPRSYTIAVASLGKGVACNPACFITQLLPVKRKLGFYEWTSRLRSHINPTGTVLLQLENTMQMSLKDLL
aGal spleen mod – qHTS Assay for Inhibitors and Activators of Human alpha-Galactosidase From Spleen Homogenate; Alpha-galactosidase A (Homo sapiens), P06280; human spleen homogenate, 4MU-alpha-Gal fluorescence, 40 min; Potency, µM (highest dose often 80 µM), for inactives: at the top dose activity change, negative = inhibition, hits mostly inhibitors; 240,000 compounds, 0.008% hits;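 also: potency is read from the fitted curve at half-maximal effect; 0% = enzyme with vehicle and -100% = no enzyme basal signal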
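Fluorogenic readout (Ex 365/Em 440 nm) of 4-methylumbelliferone released from 1 mM 4-MU-alpha-galactoside by spleen homogenate, 40 min at 37C, pH 5.0. Data normalized to no-enzyme and enzyme controls; Hill-equation AC50 from compound titrations.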
PNC assembly inh – High Content Assay for Compounds that inhibit the Assembly of the Perinucleolar Compartment. PC3M PTB-GFP, PNC prevalence imaging, 16 h; stronger effect = lower value. AID 2417, 2010. activity change (PNC), negative = inhibition, % at 10 µM. 140,000 compounds, 3.1% hits;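 active = readout at or below -70, meaning at least 70% loss of cells showing the perinucleolar compartment, a nuclear body marking cancer cells; inconclusive = readout between -30 and a set limit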;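 also: plate controls were DMSO wells for no effect and camptothecin positive control wells for full effect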
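PC3M cells stably expressing PTB-GFP, 750–1000 cells/well, treated 16 h at 37 °C with compound (23 nl of library stock), in duplicate. After paraformaldehyde fixation and Hoechst stain, imaged at 20x; PNC prevalence scored by image analysis.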
ALDH1A1 inh – qHTS Assay for Inhibitors of Aldehyde Dehydrogenase 1 (ALDH1A1). 220,000 compounds, 7.3% hits. Aldehyde dehydrogenase 1A1 (Homo sapiens), P00352. Potency, µM (series often up to 75.3 µM), for the others: at the highest dose activity, negative = inhibition, actives largely listed as inhibitors. Purified ALDH1A1, NADH fluorescence, propionaldehyde substrate; active = well fitted inhibition curve with a large enough effect, not every such curve was filed as active; inconclusive = small, poorly fitted or top-dose-only effect, or another doubt; inactive = no such curve, though single readings can be large or run the other way;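 also: potency is read from the fitted curve at half-maximal effect; plate controls were no enzyme wells and a reference inhibitor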
* hit, by the source's call; [ ] = dose if it differs, or a comment. This is a sample that favours compounds with a hit; in the whole collection about 10% have one here. Unless noted, calls follow the shape of the dose curve; as a rule, active = well fitted curve in the direction sought with a large enough effect; inconclusive = small, poorly fitted or top-dose-only effect, or another doubt; inactive = no such curve, though single readings can be large; an effect the other way counts as inactive or inconclusive. Unless noted, % is scaled to controls: 0 for no effect and ±100 for the full control effect.

`CCn1c(CSCc2ccc(C)cc2)nnc1SCC(=O)N1CCN(c2ccccc2)CC1` gave HPGD inh -6%, ALOX12 inhib -8%, GLA inh pH 4.5 -1, aGal spleen mod -1%, PNC assembly inh 22 and ALDH1A1 inh inconclusive.
Screening COc1ccc(/C=C/c2ccccc2)cc1C1C2C=CCCC2(C)C(=O)N1Cc1ccccc1 (stereo not given) returned aGal spleen mod 1%.
Cc1ccc(N=C/C(C(=O)C(F)(F)F)=C(\O)c2ccco2)cc1Cl was read as ALOX12 inhib -1%, GLA inh pH 4.5 -3, aGal spleen mod 0%, PNC assembly inh -19 and ALDH1A1 inh 2.2µM*.
O=C(c1ccco1)N1CCN(CCOCCOc2cccc3ccccc23)CC1 was read as HPGD inh 3%, ALOX12 inhib 5%, GLA inh pH 4.5 1, aGal spleen mod 12%, PNC assembly inh -80* and ALDH1A1 inh -11%.
Screening CCCCOc1ccc(-c2c(C(=O)Nc3ccccc3)c(C)[nH]c(=S)c2C#N)cc1 returned GLA inh pH 4.5 -14, aGal spleen mod -6% and ALDH1A1 inh 3.5µM*.
Cc1cc(/C=C2/C(=N)N3C(=NC2=O)SN=C3S(C)(=O)=O)c(C)n1-c1ccc(F)cc1 was read as GLA inh pH 4.5 -3, aGal spleen mod 0% and ALDH1A1 inh 28µM*.
Cc1cnc(NC(=O)COc2cccc3c2OC(C)(C)C3)s1 was read as HPGD inh 2%, ALOX12 inhib 6%, GLA inh pH 4.5 2, aGal spleen mod -5%, PNC assembly inh -95* and ALDH1A1 inh 8%.
`COCCn1c(=O)c(C)nc2cncnc21` gave aGal spleen mod -2% and ALDH1A1 inh inconclusive.
Cc1ccccc1N=Cc1cccc(O)c1O was read as HPGD inh -7%, ALOX12 inhib -27%, GLA inh pH 4.5 -4, aGal spleen mod -8%, PNC assembly inh inconclusive and ALDH1A1 inh 5µM*.
Screening O=C(O)c1ccccc1C(=O)Nc1ccc(S(=O)(=O)Nc2nccs2)cc1 returned HPGD inh -13%, ALOX12 inhib 1%, GLA inh pH 4.5 -4, aGal spleen mod 4% and ALDH1A1 inh -1%.
O=C(c1ccco1)N1CCN(c2ncnc3scc(-c4cccs4)c23)CC1 was read as HPGD inh -10%, ALOX12 inhib -2%, GLA inh pH 4.5 -2, aGal spleen mod 1%, PNC assembly inh -18 and ALDH1A1 inh -14%.
Screening Cc1ccc(OCC(=O)Sc2ccc(C)cc2)cc1 returned HPGD inh inconclusive, ALOX12 inhib -5%, GLA inh pH 4.5 1, aGal spleen mod 9%, PNC assembly inh 67 and ALDH1A1 inh 8%.
CCCN1C(=O)C(Cc2nc3ccccc3c(=O)n2-c2ccccc2)c2ccccc21 (stereo not given) was read as HPGD inh -2%, ALOX12 inhib -1%, GLA inh pH 4.5 0, aGal spleen mod -5%, PNC assembly inh 42 and ALDH1A1 inh 8.9µM*.
`CSc1ncccc1C(=O)OCc1ccccc1` gave HPGD inh -9%, ALOX12 inhib -10%, GLA inh pH 4.5 2, aGal spleen mod -5%, PNC assembly inh 30 and ALDH1A1 inh -9%.
Screening Cc1nc(NC(=O)COC(=O)C(NC(=O)c2ccco2)C(C)C)c(Cl)cc1Cl (stereo not given) returned HPGD inh -11%, ALOX12 inhib -11%, GLA inh pH 4.5 -2, aGal spleen mod -6%, PNC assembly inh -6 and ALDH1A1 inh 25µM*.
Screening CC1CCCCN1C(=O)CSc1nnc(-c2cccnc2)n1C1CCCCC1 (stereo not given) returned HPGD inh 25µM*, ALOX12 inhib -2%, GLA inh pH 4.5 -6, aGal spleen mod 3%, PNC assembly inh 36 and ALDH1A1 inh -1%.
Screening OC[C@H]1O[C@@H](n2cnc3c(NCc4ccccc4)ncnc32)[C@H](O)[C@@H]1O returned HPGD inh -5%, ALOX12 inhib -3%, GLA inh pH 4.5 5, aGal spleen mod 1% and ALDH1A1 inh 6%.
`CC(=O)N1CC=CC1(CC(C)C)C(=O)NCC1CC1` (stereo not given) gave HPGD inh -4%, ALOX12 inhib 3%, GLA inh pH 4.5 1, aGal spleen mod 1% and ALDH1A1 inh -6%.
O=C(NC(=S)Nc1ccc2c(c1)OCCO2)c1cccc(Br)c1 was read as HPGD inh -16%, ALOX12 inhib inconclusive, GLA inh pH 4.5 1, aGal spleen mod 6%, PNC assembly inh -26 and ALDH1A1 inh 14µM*.
For Cc1c(N(C)C)nc2ccccc2c1N the results were HPGD inh -6%, ALOX12 inhib -9%, GLA inh pH 4.5 -1, aGal spleen mod -7%, PNC assembly inh -25 and ALDH1A1 inh inconclusive.
`Cc1ccc(CN2CCN(CCCn3cccn3)CC2CCO)cc1` (stereo not given) gave GLA inh pH 4.5 -2, aGal spleen mod -2% and ALDH1A1 inh 2%.
`CC(Oc1ccccc1F)C(=O)Nc1ccc2ccccc2c1` (stereo not given) gave HPGD inh -21%, ALOX12 inhib -5%, GLA inh pH 4.5 -1, aGal spleen mod -8%, PNC assembly inh -87* and ALDH1A1 inh 1%.
Screening CCCc1nc2c(nnn2Cc2ccccc2)c(=O)[nH]1 returned HPGD inh -26%, ALOX12 inhib -4%, GLA inh pH 4.5 1, aGal spleen mod -2%, PNC assembly inh -14 and ALDH1A1 inh -2%.
Screening C[N+](C)(C)CCOP(=O)(O)OP(=O)([O-])OC[C@H]1O[C@@H](n2ccc(N)nc2=O)[C@H](O)[C@@H]1O returned HPGD inh 2%, ALOX12 inhib 2%, aGal spleen mod -2%, PNC assembly inh -105* and ALDH1A1 inh 10%.
For O=C1c2ccccc2C(=O)N1CCCCN(C(=O)c1cc2ccccc2oc1=O)c1ccc(Cl)cc1 the results were HPGD inh -11%, ALOX12 inhib -2%, GLA inh pH 4.5 -7, aGal spleen mod 4%, PNC assembly inh 28 and ALDH1A1 inh 7.9µM*.
Screening COc1ccc(OC)c(S(=O)(=O)N2CCC(C(=O)N3CCc4ccccc4C3)CC2)c1 returned HPGD inh 22µM*, ALOX12 inhib -5%, GLA inh pH 4.5 2, aGal spleen mod -11%, PNC assembly inh 3 and ALDH1A1 inh inconclusive.
`O=C1c2ccccc2C(=O)N1Cc1nn2c(-c3ccc(Cl)cc3)nnc2s1` gave HPGD inh -8%, ALOX12 inhib -3%, GLA inh pH 4.5 -5, aGal spleen mod 6%, PNC assembly inh inconclusive and ALDH1A1 inh 14µM*.
